# Results filed as inconclusive are left out. Values without a mark were called inactive. Activity calls are given as the source filed them. Calls follow the shape of the dose curve; as a rule, active = well fitted inhibition curve with a large enough effect; inconclusive = small, poorly fitted or top-dose-only effect; inactive = flat fitted curve, though single readings scatter.
# Assay: Cytometry Cell-Based qHTS for Inhibitors of the mTORC1 Signaling Pathway in MEF cells (AID 2668);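 as to activity change, negative = inhibition: Tsc2-/- p53-/- mouse embryonic fibroblasts stably re-expressing wild-type Tsc2; percent cells positive for phospho-rpS6 Ser235/236 relative to propidium iodide stain; plate controls were DMSO wells for no effect and 7.5 nM rapamycin control wells for full effect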
# Conditions: mTORC1 pathway readout; series mostly up to 38.3 µM; activity change, negative = inhibition: at the top concentration
# Method in brief: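 MEFs (Tsc2-/-, p53-/- stably expressing WT Tsc2) treated 24 h at 37 degree Celsius, fixed, stained with Alexa-488 anti-phospho-rpS6 Ser235/236 and propidium iodide; Acumen laser scanning. Reported as % positive cells, phospho-S6 normalized to PI.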
# Potency is read from the fitted curve at half-maximal effect.
Compound,"activity change, negative = inhibition",Potency
CCN(CCCl)Cc1ccccc1Br,1.33%,
C=CCN1C[C@@H](C)N([C@H](c2ccc(C(=O)N(CC)CC)cc2)c2cccc(OC)c2)C[C@@H]1C,-4.06%,
N#CCCN,2.65%,
C[C@@H]1O[C@@H](O[C@H]2C[C@@H](O)[C@]3(CO)[C@@H]4C(CC[C@]3(O)C2)[C@@]2(O)CC[C@H]([C@@H]3COC(=O)C3)[C@@]2(C)C[C@H]4O)[C@H](O)[C@H](O)[C@H]1O (stereo partly specified),-1.31%,
N#C/C(=C/c1ccc(O)c(O)c1)C(N)=S,6.42%,
N=C(N)c1ccc(CS(=O)(=O)F)cc1,8.64%,
CC(=O)c1c(O)c(C)c(O)c(Cc2c(O)c3c(c(C(=O)/C=C/c4ccccc4)c2O)OC(C)(C)C=C3)c1O,4.87%,
CC(N)c1cccc(Cl)c1Cl (stereo unspecified),-10.1%,
CCN1C[C@@]2(COC)C3[C@@H](OC)C4[C@@H]1C3([C@@H]1C[C@]3(O)[C@H](OC(=O)c5ccccc5)[C@@H]1[C@]4(OC(C)=O)[C@@H](O)[C@@H]3OC)[C@H](OC)C[C@H]2O,3.66%,
C[N+]1(C)CCc2cc3c(cc2[C@H]1[C@@H]1OC(=O)c2c1ccc1c2OCO1)OCO3,-9.77%,
CCCn1c(=O)c2[nH]c(C3CCCC3)nc2n(CCCOC(=O)c2ccc(S(=O)(=O)F)cc2)c1=O,8%,
COc1ccc2c(c1O)-c1cccc3c1[C@@H](C2)N(C)CC3,0.757%,
COc1ccc2c(c1)/C(=C/c1cnc[nH]1)C(=O)N2,,6.56 µM (active)
CCCN1CCC[C@@H](c2cccc(O)c2)C1,5.87%,
CCCC[N+]1(C)C2CC(OC(=O)[C@H](CO)c3ccccc3)CC1C1OC12 (stereo partly specified),3.82%,
CC(=O)OCC1=C(C(=O)O)N2C(=O)[C@@H](NC(=O)CCC[C@@H](N)C(=O)O)[C@H]2SC1,8.23%,

Compound,"activity change, negative = inhibition",Potency
C[N+]1(C)C2CCC1CC(OC(=O)c1c[nH]c3ccccc13)C2 (stereo unspecified),-0.567%,
NC(N)=Nc1ccc2[nH]c3c(c2c1)C[C@@]1(O)[C@H]2Cc4ccc(O)c5c4[C@@]1(CCN2CC1CC1)[C@H]3O5,-24.3%,
Cc1cc([C@@H]2CCCN2C)on1,0.228%,
NC(Cc1cc(O)c(O)cc1O)C(=O)O (stereo unspecified),-0.662%,
Ic1ccccc1CNC1C2CCN(CC2)C1C(c1ccccc1)c1ccccc1 (stereo unspecified),,6.56 µM (active)
C[C@H](N)Cc1cccc(C(F)(F)F)c1,-3.96%,
CC(C)(O)[C@@H]1C2OC(=O)[C@@H]1[C@]1(O)C[C@H]3O[C@]34C(=O)O[C@H]2[C@]14C (tested in a mixture with another compound),-0.894%,
CC(C)[C@@]1(NC(=O)[C@@H]2C[C@@H]3c4cccc5[nH]cc(c45)C[C@H]3N(C)C2)O[C@@]2(O)[C@@H]3CCCN3C(=O)[C@H](Cc3ccccc3)N2C1=O,-23.4%,
NC(=O)CI,-16.8%,
CCS(=O)(=O)Nc1cccc(C(=C2CCCCC2)c2cnc[nH]2)c1,9.74%,
CC(C)(C)c1cc(C=C(C#N)C#N)cc(C(C)(C)C)c1O,,4.14 µM (active)
C=CCN(C1=NCCN1)c1c(Cl)cccc1Cl,10.5%,
CN1CC[C@@]2(C)c3cc(OC(=O)Nc4ccccc4)ccc3N(C)[C@@H]12,7.52%,
CCNC(=O)[C@H]1O[C@@H](n2cnc3c(N)ncnc32)[C@H](O)[C@@H]1O,3.3%,
N[C@@H](Cn1ccc(=O)[nH]c1=O)C(=O)O,0.0895%,

# — PubChem BioAssay (NCATS)
